From PubChem BioAssay (NCATS)
“And” between values parts separate entries of the source, which are not always exact repeats. Equal values may be shown once. Inconclusive results are not listed. A number with no mark means an inactive call. The source made the active and inactive calls. Calls follow the shape of the dose curve; as a rule, active = well fitted inhibition curve with a large enough effect; inconclusive = small, poorly fitted or top-dose-only effect; inactive = flat fitted curve, though single readings scatter.

What was measured:
[1] = system: HEK293; test: Cytotoxic Profiling of Annotated Libraries Using Quantitative High-Throughput Screening (AID 1296008); conditions: Five cell lines viability, CellTiter-Glo ATP luminescence, 48-72 h; max response: hits give low values
In short: (§1)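 Compounds were pin-transferred onto cells and incubated 48 or 72 hr at 37 degree Celsius, 95% humidity. CellTiter-Glo was added, plates sat 10 min at room temperature, then ATP-coupled luminescence was imaged as the viability read-out.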

[2] = system: KB-3-1; test: as above; conditions: Five cell lines viability, CellTiter-Glo ATP luminescence, 48-72 h; max response: hits give low values
In short: as §1

[3] = system: NIH3T3; test: as above; conditions: Five cell lines viability, CellTiter-Glo ATP luminescence, 48-72 h; max response: hits give low values
In short: as §1

[4] = system: MCC-26; test: qHTS assay to identify novel small-molecules to repurpose for Merkel cell carcinoma treatment (AID 1296009); conditions: MCC and control cell lines, CellTiter-Glo viability, 72 h; series mostly up to 46 µM
In short: (§2)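 Luminescence from CellTiter-Glo, read 10 min after addition at room temperature, reported viability following a 72 hr, 37 degree celsius treatment with NPC or MIPE compounds in titration; values normalized to plate controls.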

[5] = system: MKL-1; test: as above; conditions: MCC and control cell lines, CellTiter-Glo viability, 72 h; series mostly up to 46 µM
In short: as §2

[6] = system: HaCat; test: Cytotoxic Profiling of Annotated Libraries Using Quantitative High-Throughput Screening (AID 1296008); conditions: Five cell lines viability, CellTiter-Glo ATP luminescence, 48-72 h; max response: hits give low values
In short: as §1

[7] = system: MCC-13; test: qHTS assay to identify novel small-molecules to repurpose for Merkel cell carcinoma treatment (AID 1296009); conditions: MCC and control cell lines, CellTiter-Glo viability, 72 h; series mostly up to 46 µM
In short: as §2

[8] = system: CRL-7250; test: Cytotoxic Profiling of Annotated Libraries Using Quantitative High-Throughput Screening (AID 1296008); conditions: Five cell lines viability, CellTiter-Glo ATP luminescence, 48-72 h; max response: hits give low values
In short: as §1

[9] = system: HACAT; test: qHTS assay to identify novel small-molecules to repurpose for Merkel cell carcinoma treatment (AID 1296009); conditions: MCC and control cell lines, CellTiter-Glo viability, 72 h; at 44.8 µM (top of the series) unless noted
In short: as §2

[10] = system: HEK293T; test: as above; conditions: MCC and control cell lines, CellTiter-Glo viability, 72 h; at 44.8 µM (top of the series) unless noted
In short: as §2
% is scaled to controls: 0 for no effect and ±100 for the full control effect; potency is read from the fitted curve at half-maximal effect.
Also: nearly all actives have a fitted effect of over 60% in size.

Q: Which results are given for [Cl][In]([Cl])[Cl]?
A: max response [1]: 1.84%; max response [2]: 0.288% and -3.71%; max response [3]: -11.3%; Potency [4]: inactive; Potency [5]: inactive

Q: For CC(=O)Oc1ccc(C2(c3ccc(OC(C)=O)cc3)C(=O)Nc3ccccc32)cc1, which max response [1] is on record?
A: 1.93%

Q: What about the max response [6] of the same compound?
A: -16.5%

Q: And the max response [2]?
A: -1.67% and 11.5%

Q: And the max response [3]?
A: -14.8%

Q: What about the Potency [7] of the same compound?
A: inactive

Q: What about the Potency [4] of the same compound?
A: inactive

Q: And the Potency [5]?
A: inactive

Q: Which results are given for CN1CCN(C2Cc3ccccc3Sc3ccc(Cl)cc32)CC1 (stereo not drawn)?
A: max response [8]: -15.1%; outcome [6]: inactive; max response [2]: 6.06%; max response [3]: -9.64%; outcome [9]: inactive; Potency [7]: inactive; Potency [4]: inactive; Potency [5]: 26.6 µM (active)

Q: CCN(CC)CCSC(=O)C(c1ccccc1)c1ccccc1 was tested. Which max response [8] did it give?
A: -12.1%

Q: What about the max response [6] of the same compound?
A: -3.95%

Q: What about the max response [2] of the same compound?
A: 12.2% and -4.64%

Q: What about the max response [3] of the same compound?
A: -1.72%

Q: What about the Potency [7] of the same compound?
A: inactive

Q: And the Potency [4]?
A: inactive

Q: What about the Potency [5] of the same compound?
A: inactive

Q: Which results are given for CC1=C(/C=C/C(C)=C/C=C/C(C)=C/C(=O)O)C(C)(C)CCC1?
A: max response [6]: -3.44%; max response [2]: -14.5%; max response [3]: -0.598%; Potency [7]: inactive; Potency [4]: inactive

Q: Which Potency [1] does the source give for CSc1ccc2c(c1)C(N1CCN(C)CC1)Cc1ccccc1S2 (stereo not drawn) here?
A: 16.8 µM (active)

Q: And the outcome [6]?
A: inactive

Q: And the max response [2]?
A: 0.66%

Q: And the outcome [9]?
A: inactive

Q: What about the Potency [7] of the same compound?
A: inactive

Q: What about the Potency [4] of the same compound?
A: inactive

Q: Which max response [2] does the source give for CSc1ccc2c(c1)N(CCC1CCCCN1C)c1ccccc1S2 (stereo not drawn) here?
A: -7.5%

Q: And the Potency [7]?
A: 26.6 µM (active)

Q: And the Potency [5]?
A: 11.9 µM (active)

Q: What does the source list for CC(CN(C)C)CN1c2ccccc2CCc2ccccc21 (stereo not drawn)?
A: outcome [8]: inactive; max response [6]: 2.23%; max response [2]: 4.48%; max response [3]: 4.54%; Potency [7]: inactive; Potency [4]: inactive; Potency [5]: inactive

Q: What does the source list for OCc1cc(C(O)CNCCCCCCOCCCCc2ccccc2)ccc1O (stereo not drawn)?
A: max response [8]: -15.6%; max response [6]: 2.23%; max response [2]: -19.3%; max response [3]: -10.4%; Potency [7]: inactive; Potency [4]: inactive; Potency [5]: inactive

Q: What does the source list for C[C@](N)(Cc1ccc(O)cc1)C(=O)O?
A: activity change, negative = cytotoxicity [7]: 6.34% [at 4.84 µM]; activity change, negative = cytotoxicity [4]: 5.04% [at 4.84 µM]; activity change, negative = cytotoxicity [5]: -2.87% [at 4.84 µM]

Q: For CC(=O)c1ccc2c(c1)N(CCCN(C)C)c1ccccc1S2, which max response [2] is on record?
A: -1.52%

Q: And the max response [3]?
A: 1.48%

Q: What about the Potency [7] of the same compound?
A: inactive

Q: What about the Potency [4] of the same compound?
A: inactive

Q: And the Potency [5]?
A: inactive

Q: What does the source list for CC(=O)O[C@@]12CO[C@@H]1C[C@H](O)[C@@]1(C)C(=O)[C@H](O)C3=C(C)[C@@H](OC(=O)[C@H](O)[C@@H](NC(=O)OC(C)(C)C)c4ccccc4)C[C@@](O)([C@@H](OC(=O)c4ccccc4)[C@H]21)C3(C)C?
A: Potency [1]: 0.0021 µM (active); Potency [2]: 7.3 nM (active); Potency [3]: 8.4 nM (active)

Q: How did the max response [6] turn out when CNCCCC1c2ccccc2C=Cc2ccccc21 was run?
A: -1.18%

Q: And the max response [2]?
A: 6.95%

Q: What about the Potency [7] of the same compound?
A: inactive

Q: And the Potency [4]?
A: inactive

Q: With COCCOC(=O)C1=C(C)NC(C)=C(C(=O)OC/C=C/c2ccccc2)C1c1cccc([N+](=O)[O-])c1 (stereo not drawn) as the compound, how does the max response [2] read?
A: 22.9%

Q: And the Potency [4]?
A: inactive

Q: What about the Potency [5] of the same compound?
A: 21.1 µM (active)

Q: Which outcome [10] does the source give for CCN(CC)C(C)CN1c2ccccc2Sc2ccccc21 (stereo not drawn) here?
A: inactive

Q: And the Potency [7]?
A: inactive

Q: And the Potency [4]?
A: inactive

Q: What about the Potency [5] of the same compound?
A: inactive

Q: CN1CCCCC1CCN1c2ccccc2Sc2ccc(S(C)=O)cc21 (stereo not drawn) was tested. Which outcome [8] did it give?
A: inactive

Q: What about the outcome [6] of the same compound?
A: inactive

Q: What about the max response [2] of the same compound?
A: -15.2% and 0.424%

Q: What about the max response [3] of the same compound?
A: -18.7%

Q: And the outcome [9]?
A: inactive

Q: What about the Potency [7] of the same compound?
A: inactive

Q: And the Potency [4]?
A: inactive

Q: What about the Potency [5] of the same compound?
A: inactive

Q: What does the source list for CC1(C)Oc2ccc(C#N)cc2[C@@H](N2CCCC2=O)[C@@H]1O?
A: outcome [8]: inactive; max response [1]: -3.16%; max response [2]: -0.98% and -8.03%; max response [3]: -6.15%; Potency [7]: inactive; Potency [4]: inactive; Potency [5]: inactive

Q: Which results are given for COC(=O)C1=C(C)NC(C)=C(C(=O)OC)C1c1ccccc1[N+](=O)[O-]?
A: max response [8]: -7.51%; max response [1]: -14.4%; max response [6]: -2.57%; Potency [7]: inactive; Potency [4]: inactive

Q: With CC(C)c1c(C(=O)Nc2ccccc2)c(-c2ccccc2)c(-c2ccc(F)cc2)n1CC[C@@H](O)C[C@@H](O)CC(=O)O as the compound, how does the Potency [8] read?
A: 6.68 µM (active) and 2.73 µM (active)

Q: What about the max response [2] of the same compound?
A: -3.5%

Q: And the max response [3]?
A: -9.75% and 4.05%

Q: And the Potency [7]?
A: 23.7 µM (active)

Q: What about the Potency [4] of the same compound?
A: 23.7 µM (active)

Q: And the Potency [5]?
A: 3.35 µM (active)

Q: How did the Potency [4] turn out when Cc1c(O)cccc1C(=O)N[C@@H](CSc1ccccc1)[C@H](O)CN1C[C@H]2CCCC[C@H]2C[C@H]1C(=O)NC(C)(C)C was run?
A: inactive

Q: Which results are given for NC(=O)N/N=C/c1ccc([N+](=O)[O-])o1?
A: max response [8]: -6.15%; max response [6]: -0.194%; outcome [6]: inactive; max response [3]: 3.44%; outcome [9]: inactive; Potency [7]: inactive; Potency [4]: inactive; Potency [5]: 24.3 µM (active)

Q: How did the Potency [1] turn out when CC(CN1c2ccccc2Sc2ccccc21)N(C)C (stereo not drawn) was run?
A: 11.9 µM (active)

Q: And the max response [6]?
A: 3.18%

Q: What about the max response [2] of the same compound?
A: 7.29%

Q: What about the Potency [7] of the same compound?
A: inactive

Q: And the Potency [4]?
A: inactive

Q: And the Potency [5]?
A: inactive
